A selection: hits, their analogues and other compounds. The true share with any hit is near 11%.
IMPase Li cell: membrane-permeable IMPase blocker, potentiated with lithium. CHO-M1 cells, IP1 TR-FRET (IP-One), carbachol + lithium. Potency, µM (top dose mostly 59.4 µM), hits mostly inhibitors. 210,000 compounds, 0.35% hits. AID 1457;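 further: IP1 builds up when IMPase is blocked and the TR-FRET signal falls; nearly all actives have a fitted effect of over 50% in size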
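CHO cells stably expressing M1 receptor (2000/well, cultured 16–30 h) treated 30 min at 37C with compound plus low lithium. Cytosolic IP1 by TR-FRET (665/620 ratio and 620 channel) after 10 min lysis; AC50 by Hill fit.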
IMPase cell inh: membrane-permeable compound that blocks inositol monophosphatase; P97697; CHO-M1 cells, IP1 accumulation, HTRF TR-FRET ratio; inhibition (IP1 accumulation), % at 46.1 µM; 120,000 tested, under 10 active; AID 901; active means well fitted curve in the direction sought with a large enough effect in the signal ratio, not every such curve was filed as active; inconclusive means small, poorly fitted or top-dose-only effect, or a change in a side signal; inactive means no such curve, though single readings can be large or run the other way; the % refers to the signal ratio;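 further: cells stimulated with carbachol in lithium chloride buffer; higher means more IMPase inhibition seen as more IP1 and lower FRET ratio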
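Cellular IMPase inhibition is scored as a rise in cytosolic IP1, detected by competitive TR-FRET between d2-labelled IP1 and a europium anti-IP1 antibody. M1-expressing CHO cells were stimulated with carbachol for 30 min at 37C, with lithium (50 mM LiCl) present in the buffer.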
ALDH1A1 inh: ALDH1A1 (human) enzyme inhibition | P00352 | Purified ALDH1A1, NADH fluorescence, propionaldehyde substrate | Potency, µM (series often up to 75.3 µM), hits mostly inhibitors | 220,000 compounds, 7.3% hits | AID 1030; active means well fitted inhibition curve with a large enough effect, not every such curve was filed as active; inconclusive means small, poorly fitted or top-dose-only effect, or another doubt; inactive means no such curve, though single readings can be large or run the other way
Target sequence (P00352 whole entry, looked up): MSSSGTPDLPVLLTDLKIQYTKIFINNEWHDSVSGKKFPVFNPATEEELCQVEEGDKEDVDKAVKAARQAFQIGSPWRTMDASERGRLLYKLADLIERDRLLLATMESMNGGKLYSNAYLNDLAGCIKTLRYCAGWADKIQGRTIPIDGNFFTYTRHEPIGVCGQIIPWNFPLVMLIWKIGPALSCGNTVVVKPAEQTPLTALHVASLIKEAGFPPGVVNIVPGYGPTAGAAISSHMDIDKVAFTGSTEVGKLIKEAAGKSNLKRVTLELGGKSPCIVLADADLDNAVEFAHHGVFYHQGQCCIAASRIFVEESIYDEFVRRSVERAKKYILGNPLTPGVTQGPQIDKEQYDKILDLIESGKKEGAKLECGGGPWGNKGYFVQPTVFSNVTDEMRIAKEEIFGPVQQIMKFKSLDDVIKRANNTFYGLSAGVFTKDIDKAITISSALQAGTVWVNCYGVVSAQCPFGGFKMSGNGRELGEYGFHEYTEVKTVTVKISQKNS
12-hLO inh: inhibitors of human 12-lipoxygenase (ALOX12); Potency, µM (top dose mostly 57.1 µM), actives largely listed as inhibitors; purified 12-hLO, xylenol orange hydroperoxide absorbance; P18054; 150,000 compounds, 0.12% hits; further: nearly all actives have a fitted effect of over 55% in size
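Hydroperoxide output read as Fe(III)-xylenol orange absorbance, 573-to-405 nm ratio, after 30 min reaction with 40 uM arachidonic acid. Enzyme: 150 nM purified human 12hLO, 15 min compound preincubation; 25 mM Hepes pH 7.0, room temperature.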
PNC inhibitor: perinucleolar compartment assembly inhibition; 140,000 compounds, 3.1% hits; activity change (PNC), negative = inhibition, % at 10 µM; PC3M PTB-GFP, PNC prevalence imaging, 16 h; hits give low values; AID 2417;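 active means readout at or below -70, meaning at least 70% loss of cells showing the perinucleolar compartment, a nuclear body marking cancer cells; inconclusive means readout between -30 and a set limit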
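Read-out is percentage of cells bearing a perinucleolar compartment, from automated 20x imaging of fixed, Hoechst-stained PC3M PTB-GFP cells. Cells were seeded 4 h, then exposed 16 h to compound (23 nl of library stock) in duplicate plates.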
HPGD block: blocks human HPGD enzyme activity | purified HPGD, NADH fluorescence kinetic, PGE2 substrate | 150,000 compounds, 4.3% hits | Potency, µM, actives largely listed as inhibitors; active means well fitted inhibition curve with a large enough effect, not every such curve was filed as active; inconclusive means small, poorly fitted or top-dose-only effect, or another doubt; inactive means no such curve, though single readings can be large or run the other way
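NADH formation kinetics: reaction with 30 uM PGE2 and 1 mM NAD+ (final), 20 nM enzyme, Tris-HCl pH 8 with Tween 20, after 15 min compound preincubation at room temperature. Fluorescence change, last versus first of five reads.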
Hits are given with their value; i = inactive; ? = inconclusive; nt = not tested or not shown; [ ] = dose if it differs, or a comment. Unless noted, the call rests on the fitted dose curve; in most records, active means well fitted curve in the direction sought with a large enough effect; inconclusive means small, poorly fitted or top-dose-only effect, or another doubt; inactive means no such curve, though single readings can be large; an effect the other way counts as inactive or inconclusive.

SMILES	IMPase Li cell	IMPase cell inh	ALDH1A1 inh	12-hLO inh	PNC inhibitor	HPGD block
O=C(CSc1ncc(-c2ccccc2)[nH]1)Nc1ccc(Cl)cc1	nt	i	nt	nt	nt	nt
Cc1cc(C(=O)CSc2n[nH]c(N)n2)c(C)n1-c1ccc2c(c1)OCO2	i	nt	i	i	i	i
CCCCCCCCN[C@@H](C)[C@H](O)c1ccc(SC(C)C)cc1	i	i	i	i	nt	i
O=[N+]([O-])c1ccc(C2NS(=O)(=O)N=C3CCCCCN32)cc1 (centres undefined)	nt	nt	28.2µM	nt	nt	nt
N=c1ccn(CC(=O)c2ccc(-c3ccccc3)cc2)cc1	i	nt	i	nt	nt	nt
COC(=O)/C=c1\sc2ncnn2c1=O	i	i	?	i	-81	?
CCOc1ccc(S(=O)(=O)N2CCN(c3ccccc3)CC2)c2cccnc12	i	i	28µM	i	?	i
Clc1ccc(OCCCc2nc(-c3ccncc3)no2)c(Cl)c1	i	i	i	i	i	28µM
Cc1ccc(S(=O)(=O)N=Nc2c(O)[nH]c3ccccc23)cc1	i	i	?	i	i	i
CCOc1ccc(NC(=S)NC(=O)/C=C/c2ccc(OC)c(OC)c2)c([N+](=O)[O-])c1	i	i	i	i	i	22µM
COC(=O)c1ccc(NC(=O)CN2C(=O)CCC2=O)cc1	i	i	?	i	i	32µM
O=C(c1cnn(-c2ccccc2)c1)c1ccccc1O	i	i	i	i	i	12.6µM
COc1ccc(CNc2ccc(C)c(C)c2)c(OC)c1OC	i	nt	12.6µM	nt	nt	nt
Cc1ccc(Cn2nnc3c(=O)[nH]c(C4CCN(S(=O)(=O)c5cc(C)ccc5C)CC4)nc32)cc1	i	i	i	i	i	22.4µM
Cc1cc(NC(=O)Cn2ccsc2=N)c([N+](=O)[O-])cc1C	i	nt	i	nt	nt	nt
c1ccc(CNc2ncnc3c2cnn3-c2ccccc2)cc1	nt	i	i	i	i	nt
CCOC(=O)CCN1C(=O)[C@H]2[C@H]3[C@H](O)[C@H](O)C/C(=N/OCc4ccccc4)[C@H]3CC[C@@H]2C1=O	nt	nt	i[13.5 µM]	nt	nt	nt
CCC(C)[C@H](Nc1nc(-c2ccccc2)nc2c1oc1ccccc12)C(=O)O (some centres undefined)	i	i	0.794µM	i	i	i
Nc1nc2c(c(=O)[nH]1)CN(c1ccc(S(N)(=O)=O)cc1)CN2	i	nt	i[13.5 µM]	i[11.4 µM]	nt	i
CC/C(=N/Nc1cccc(C)c1)c1cnnc(SC)n1	i	nt	9.5µM	i	i	i
CCOC(=O)NN1C(=O)c2ccccc2NC1c1ccc(N(C)C)cc1 (centres undefined)	i	i	17.8µM	i	i	i
CCOC(=O)C1=C(C)N=C2SCCC(=O)N2C1c1ccc(OCc2ccccc2)c(OC)c1 (centres undefined)	nt	i	nt	nt	nt	nt
COCCn1nnnc1CN(CCc1ccc(OC)c(OC)c1)Cc1cc2ccc(C)cc2[nH]c1=O	i	i	11µM	i	i	i
c1ccc2c(N3CCNCC3)nc(-c3ccc4c(c3)OCO4)nc2c1	i	nt	?	i	nt	i
Cc1cc(C)nc(SCc2nc3nc(C)cc(C)n3c2Br)n1	i	?	?	i	i	?
SMILES	IMPase Li cell	IMPase cell inh	ALDH1A1 inh	12-hLO inh	PNC inhibitor	HPGD block
Cc1cc(O)ccc1Nc1nc2ccccc2nc1Nc1ccc(O)cc1C	i	i	22µM	i	i	i
CCOC(=O)Cn1c(Br)nc2c1c(=O)[nH]c(=O)n2C	i	i	i	i	i	i
Cc1ccc(/C=N/NC(=O)c2cccnc2)o1	i	nt	i	nt	nt	nt
CC1SC(C)C(=O)N(CC(=O)NC2CCCCC2)C1=O (centres undefined)	i	nt	i	nt	nt	nt
O=C(CNC(=O)Cc1ccccc1)N=Nc1c(O)n(Cc2ccc3c(c2)OCO3)c2ccccc12	nt	i	3.98µM	i	?	nt
CCOC(=O)CN1C(=O)C(O)(C2CCc3ccccc3C2=O)c2ccccc21 (centres undefined)	i	i	3.2µM	i	i	i
C/C(N[C@@H]1CSCC1O)=C1/C(=O)CC2[C@@H]1C2(C)C (some centres undefined)	i	nt	8.91µM	nt	nt	i
COc1ccc(S(=O)(=O)Nc2cc3c(cc2NCc2ccccc2)n(C)c(=O)n3C)cc1	nt	i	nt	nt	nt	nt
CCCCC#CC1C=CC(Oc2cc(OC)c(OC)c(OC)c2)C(COC(=O)OCC)O1 (centres undefined)	nt	nt	i[13.5 µM]	nt	nt	nt
CCOc1ccccc1C(=O)N1CCN(c2cccc(Cl)c2)CC1	i	i	i	i	?	i
COc1ccc(C(C(=O)NC2CCCC2)N(CCN(C)C)C(=O)c2snc(C(N)=O)c2N)cc1 (centres undefined)	i	i	?	i	-114	?
Nc1ccccc1SCc1ccccc1	i	nt	i	nt	nt	nt
CCCCP(=O)(CCCC)CCP(=O)(c1ccccc1)c1ccccc1	nt	i	i	i	i	nt
CCOC(=O)C1=C(C)Nc2nc(SCC)nn2C1c1ccc(OC)cc1 (centres undefined)	i	i	?	i	i	i
CC(C)CCSc1nc2c(c(=O)[nH]c(=O)n2C)n1CCCc1ccccc1	i	i	i	i	i	?
CCOC(=O)c1ccc(Nc2cc(C)nc3ncnn23)cc1	i	i	10µM	i	?	i
CCOC(=O)c1[nH]c(C)c(C(=O)C(C)C)c1C	i	i	i	i	?	i
COC(=O)c1cccc(NC(=O)CN2CCN(Cc3ccccc3)CC2)c1	i	i	25µM	i	i	i
O=C(c1ccncc1)N1CCC[C@@]2(CCN(Cc3cc(C(F)(F)F)cc(C(F)(F)F)c3)C2)C1	i	nt	i	i	nt	i
CC(C)(C)c1nnc2sc(SC/C(O)=C(\C#N)c3nc4ccccc4[nH]3)nn2c1=O	13µM	i	?	i	-95	20µM
COc1ccc(-c2ccc(=N)n(CCCC(=O)O)n2)cc1	i	i	i	i	nt	i
COc1ccc(NC(=O)/C(Cl)=C(/Cl)S(=O)Cc2ccccc2Cl)cn1 (centres undefined)	i	nt	0.63µM	nt	nt	nt
CCCN1C[C@H](CSC)C[C@H]2c3cccc4[nH]cc(c34)C[C@@H]21	i	i	i	i	nt	i
C[C@@H]1Oc2ccc(C(=O)C[C@@H](C(=O)O)c3ccc4c(c3)OCO4)cc2O1	i	nt	i[13.5 µM]	i[11.4 µM]	nt	i
CCOc1ccc(/C=N/NC(=O)CN2CCSCC2)cc1	i	i	?	i	?	i
CCCC1C2CN(C(C)C)CC=C2C(C#N)=C(N)C1(C#N)C#N (centres undefined)	i	i	?	i	-92.3	?
